For 28 compounds, outcome, AC50 and cell viability, % of control (lower = more cytotoxic) results are on record in PubChem BioAssay (NCATS).

For assay [1] the following is noted: Ebola virus entry assay, ratio channel.
For assay [2] the following is noted: Ebola virus entry assay, green channel fluorescence.
The conditions of assay [3]: Ebola virus entry assay, blue channel fluorescence.
For assay [4] the following is noted: Ebola virus entry assay, reporter ratio channel; AC50: Channel type: primary unless noted; outcome: Channel type: primary unless noted.
For assay [5] the following is noted: Ebola virus entry assay, blue channel (ratio component).
For assay [6] the following is noted: Ebola virus entry cell assay, ratio channel.
For assay [7] the following is noted: Ebola virus entry reporter assay, green channel fluorescence. A general note: Reporter assays use an easily measured gene product as a stand-in for the process of interest.
The nature of assay [8]: High-throughput drug toxicity screening in the BPDCN cell line Gen2.2 (AID 1224824).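 Note: cells exposed to compounds for 48 h before reading.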 As to conditions: Gen2.2 BPDCN cells; at 45.8 µM (top of the series) unless noted. An outline of the steps:
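Gen2.2 cells (500/well) in phenol red-free RPMI with 10% FBS were exposed to compounds for 48 h at 37 °C, 5% CO2. Viability was read by CellTiter-Glo luminescence and normalized to DMSO (100%) and 9.2 uM bortezomib (0%).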

For some of these results: Entries with a potency or affinity are not part of this list. Active and inactive are the calls of the source.

Consider `NS(=O)(=O)c1cc2c(cc1C(F)(F)F)NC(Cc1ccccc1)NS2(=O)=O` (stereo not drawn), for which the result in assay [1], in assay [2], in assay [3], in assay [4], in assay [5] and in assay [6] was inactive.

As to `CN=C(NC#N)NCCSCc1nc[nH]c1C`, the outcome in assay [1], in assay [2], in assay [3], in assay [4], in assay [5] and in assay [6] was inactive.

Turning to `NCC[C@H](O)C(=O)N[C@@H]1C[C@H](N)[C@@H](O[C@H]2O[C@H](CN)[C@@H](O)[C@H](O)[C@@H]2O)[C@H](O)[C@@H]1O[C@H]1O[C@H](CO)[C@@H](O)[C@H](N)[C@@H]1O`, the outcome in assay [1], in assay [2], in assay [3], in assay [4], in assay [5] and in assay [7] was inactive. Besides, the result in assay [6] was inactive.

A word on the AC50: it is the concentration giving half of the maximal activity seen. Take `CN1CC[C@]23c4c5ccc(O)c4O[C@H]2[C@@H](O)C=C[C@H]3[C@H]1C5`: the result in assay [1] and in assay [2] was inactive. The AC50 in assay [4] was 35.5 µM (active).

In the case of `CCCCCCCCCCCCCCCCOP(=O)([O-])OCC[N+](C)(C)C`, the outcome in assay [1], in assay [2] and in assay [4] was inactive.

For the compound `CCN(CC)C(=O)/C(C#N)=C/c1cc(O)c(O)c([N+](=O)[O-])c1`, the outcome in assay [1], in assay [2], in assay [3], in assay [4], in assay [5] and in assay [7] was inactive. Further, the outcome in assay [6] was inactive.

For the compound `CO[C@@]1(NC(=O)Cc2cccs2)C(=O)N2C(C(=O)O)=C(COC(N)=O)CS[C@@H]21`, the outcome in assay [1], in assay [2], in assay [3], in assay [4], in assay [5] and in assay [7] was inactive. Moreover, the outcome in assay [6] was inactive.

Take `C[N+]1(C)CCCC(OC(=O)C(O)(c2ccccc2)c2ccccc2)C1` (stereo not drawn): the result in assay [1], in assay [2], in assay [3], in assay [4], in assay [5] and in assay [7] was inactive. For the same compound, the outcome in assay [6] was inactive.

Turning to `O=C(O)CCCc1ccc(N(CCCl)CCCl)cc1`, the outcome in assay [1], in assay [2], in assay [3], in assay [4], in assay [5] and in assay [6] was inactive. In assay [8], this compound returned a cell viability, % of control (lower = more cytotoxic) of 84.6%.

`CCN[C@H](C)Cc1cccc(C(F)(F)F)c1`: the result in assay [1] and in assay [2] was inactive. In addition, the AC50 in assay [4] is 31.6 µM (active).

On to `NC(N)=NC(=O)Cc1c(Cl)cccc1Cl`, for which the outcome in assay [1], in assay [2], in assay [3], in assay [4], in assay [5] and in assay [7] was inactive. The outcome in assay [6] was inactive.

Turning to `COc1cc(C=C2CCC/C(=C\c3ccc(O)c(OC)c3)C2=O)ccc1O`, the AC50 in assay [1] and in assay [4] was 28.2 µM (active) in each case. For the same compound, the result in assay [2] was inactive.

`NS(=O)(=O)c1cc(C2(O)NC(=O)c3ccccc32)ccc1Cl` (stereo not drawn): the result in assay [1], in assay [2], in assay [3], in assay [4], in assay [5] and in assay [6] was inactive.

Regarding `COCCCOc1ccnc(CS(=O)c2nc3ccccc3[nH]2)c1C` (stereo not drawn), the outcome in assay [1], in assay [2], in assay [3], in assay [4], in assay [5] and in assay [7] was inactive. Besides, the result in assay [6] was inactive.

Take `S=P(N1CC1)(N1CC1)N1CC1`: the result in assay [1], in assay [2], in assay [3], in assay [4], in assay [5] and in assay [6] was inactive.

In the case of `Nc1ncn([C@H]2C[C@H](O)[C@@H](CO)O2)c(=O)n1`, the result in assay [1], in assay [2], in assay [3], in assay [4], in assay [5] and in assay [6] was inactive.

`COc1cc(C(=O)NS(=O)(=O)c2ccccc2C)ccc1Cc1cn(C)c2ccc(NC(=O)OC3CCCC3)cc12`: the outcome in assay [1], in assay [2], in assay [3], in assay [4], in assay [5] and in assay [7] was inactive. Also, the outcome in assay [6] was inactive.

Consider `O=C(N[C@H](CO)[C@H](O)c1ccc([N+](=O)[O-])cc1)C(Cl)Cl`, for which the result in assay [1], in assay [2], in assay [3], in assay [4], in assay [5] and in assay [7] was inactive. For the same compound, in assay [6], the result was inactive.

As for `C#CCN[C@@H]1CCc2ccccc21`, the outcome in assay [1], in assay [2], in assay [3], in assay [4], in assay [5] and in assay [7] was inactive. Further, the outcome in assay [6] was inactive.

As to `N=C(N)N1CCc2ccccc2C1`, the result in assay [1], in assay [2] and in assay [4] was inactive.

Take `CN1C(CSCC(F)(F)F)Nc2cc(Cl)c(S(N)(=O)=O)cc2S1(=O)=O` (stereo not drawn): the outcome in assay [1], in assay [2], in assay [3], in assay [4], in assay [5] and in assay [6] was inactive.

As to `CCN(CC)CCc1c[nH]c2ccccc12`, the outcome in assay [1], in assay [2] and in assay [4] was inactive.

Regarding `O=C1CN=C(c2ccccc2)c2cc([N+](=O)[O-])ccc2N1`, the result in assay [1], in assay [2], in assay [3], in assay [4], in assay [5] and in assay [7] was inactive. Further, the result in assay [6] was inactive.

Consider `C[C@](N)(Cc1ccc(O)cc1)C(=O)O`, for which the outcome in assay [1], in assay [2], in assay [3], in assay [4], in assay [5] and in assay [6] was inactive.

`CC(C)N(CCC(C(N)=O)(c1ccccc1)c1ccccn1)C(C)C` (stereo not drawn): the outcome in assay [1], in assay [2], in assay [3], in assay [4], in assay [5] and in assay [7] was inactive. The result in assay [6] was inactive.

In the case of `CCc1cc(C(N)=S)ccn1`, the result in assay [1], in assay [2], in assay [3], in assay [4], in assay [5] and in assay [6] was inactive.

For `CCn1cc(C(=O)O)c(=O)c2cc(F)c(N3CCNC(C)C3)c(F)c21` (stereo not drawn), the result in assay [1], in assay [2], in assay [3], in assay [4], in assay [5] and in assay [6] was inactive.

On to `CCC1(C)CC(=O)NC1=O` (stereo not drawn), for which the result in assay [1], in assay [2], in assay [3], in assay [4], in assay [5] and in assay [7] was inactive. The result in assay [6] was inactive.
